Several values for one entry are separate records, joined by “and”; a condition that tells them apart may be missing. Identical values can stand only once. Some structures have more than one record in an assay (separate samples or runs), and their calls can disagree. Activity calls are given as the source filed them. Rule for the calls: active = hit-call score of the fitted dose curve at least 0.9, where 1 is the maximum; inactive = score below 0.9.

The nature of the first experiment: ATG_RORE_CIS: Attagene CIS-FACTORIAL HepG2 Assay for human RAR-related Orphan Receptor Element (RORE) (AID 2282959). Conditions: HepG2 Attagene cis-factorial RORE reporter, mRNA; actives raise or lower the signal. A digest of the protocol: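 A 24-hour exposure of transfected HepG2 hepatoma cells precedes RNA isolation and reporter RT-PCR. Labeled products are digested with HpaI and resolved by capillary electrophoresis, with gain or loss of signal scored relative to DMSO.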
On to `COc1nc(NC(C)C)nc(NC(C)C)n1`, for which the AC50 – broadly, the concentration giving half of the maximal activity seen – is 30.5 µM (active) and the outcome was inactive.
For `COc1nc(C)nc(NC(=O)NS(=O)(=O)c2ccccc2Cl)n1`, the compound was called inactive.
For the compound `CCOC(=O)CC(SP(=S)(OC)OC)C(=O)OCC` (stereo not drawn), the AC50 was 150 µM (active) and the result was inactive.
Turning to `CCCCC(CC)COC(=O)c1ccccc1C(=O)OCC(CC)CCCC` (stereo not drawn), the compound was called inactive.
`COc1nc(C)nc(NC(=O)NS(=O)(=O)c2ccccc2CCC(F)(F)F)n1`: the call was inactive.
Same read-out and setting: as for `COc1ccc(C(c2ccc(OC)cc2)C(Cl)(Cl)Cl)cc1`, the entry is “inactive”; as for `COP(=S)(OC)Oc1nc(Cl)c(Cl)cc1Cl`, “inactive”.
Turning to `COC(=O)N(OC)c1ccccc1COc1ccn(-c2ccc(Cl)cc2)n1`, the AC50 is 2.2 µM (active).
As to `N#Cc1nn(-c2c(Cl)cc(C(F)(F)F)cc2Cl)c(N)c1S(=O)C(F)(F)F` (stereo not drawn), the call was inactive.
The same measure, in the same setting: then `C=CCC1=C(C)[C@@H](OC(=O)[C@@H]2[C@@H](C=C(C)C)C2(C)C)CC1=O`, with “inactive”.
On the same count and under the same terms, as for `CCCC1COC(Cn2cncn2)(c2ccc(Cl)cc2Cl)O1` (stereo not drawn), the entry is “inactive”; as for `CO/C=C(/C(=O)OC)c1ccccc1Oc1cc(Oc2ccccc2C#N)ncn1`, “inactive”.
For `CON(C)C(=O)Nc1ccc(Cl)c(Cl)c1`, the outcome was inactive.
With `CCCCNC(=O)n1c(NC(=O)OC)nc2ccccc21`, the compound was classed as inactive.
Take `CCCCOC(=O)c1ccccc1C(=O)OCCCC`: the AC50 was 29 µM (active) and 50 µM (active); the result was inactive.
As to `COC(=O)c1ccccc1C(=O)OC`, the call was inactive.
In the case of `CCCCNC(=O)OCC#CI`, the AC50 was 27.3 µM (active) and the compound was classed as inactive.
With `CC(C)(C)c1ccc(CSc2cnn(C(C)(C)C)c(=O)c2Cl)cc1`, the AC50 is 1.88 µM (active).
With `C=CCC1=C(C)C(OC(=O)C2C(C=C(C)C)C2(C)C)CC1=O` (stereo not drawn), the AC50 is 27.2 µM (active) [middle of 4 runs] and the call was inactive.
As for `COC(=O)C=C(C)OP(=O)(OC)OC`, the result was inactive.
On to `CC(C)C1(C)N=C(c2nc3ccccc3cc2C(=O)O)NC1=O` (stereo not drawn), for which the result was inactive.
Still for that read-out and setting: then `CCCN(CCC)c1c([N+](=O)[O-])cc(S(N)(=O)=O)cc1[N+](=O)[O-]`, with “inactive”.
In the case of `CCc1nn(C)c(C(=O)NCc2ccc(C(C)(C)C)cc2)c1Cl`, the outcome was inactive.
Same read-out and setting: as for `OC(c1ccc(Cl)cc1)(c1cncnc1)c1ccccc1Cl` (stereo not drawn), the entry is “inactive”.

Another experiment can be described thus: ATG_Sox_CIS: Attagene CIS-FACTORIAL HepG2 Assay for human SRY-box transcription factor (SOX) (AID 2282960). The settings on record: HepG2 Attagene cis-factorial SOX reporter, mRNA; actives raise or lower the signal. A digest of the protocol:
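HepG2, cis reporter units, 24 h exposure. Reporter mRNA: RT-PCR → FAM labelling → HpaI → CE fluorescence. Bidirectional fit vs DMSO.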
On to `COc1nc(NC(C)C)nc(NC(C)C)n1`, for which the compound was called inactive.
Regarding `Oc1ccccc1-c1ccccc1`, the AC50 is 46 µM (active) and the call was inactive.
`COc1nc(C)nc(NC(=O)NS(=O)(=O)c2ccccc2Cl)n1`: the compound was classed as inactive.
Still for that read-out and setting: as for `CCOC(=O)CC(SP(=S)(OC)OC)C(=O)OCC` (stereo not drawn), the entry is “inactive”; as for `CCCCC(CC)COC(=O)c1ccccc1C(=O)OCC(CC)CCCC` (stereo not drawn), “inactive”.
Regarding `COc1nc(C)nc(NC(=O)NS(=O)(=O)c2ccccc2CCC(F)(F)F)n1`, the compound was called inactive.
Still for that read-out and setting: then `COc1ccc(C(c2ccc(OC)cc2)C(Cl)(Cl)Cl)cc1`, with “inactive”; and `CNC(=S)S`, with “inactive”.
The same measure, in the same setting: as for `COP(=S)(OC)Oc1nc(Cl)c(Cl)cc1Cl`, the entry is “inactive”.
Take `COC(=O)N(OC)c1ccccc1COc1ccn(-c2ccc(Cl)cc2)n1`: the outcome was inactive.
Same read-out and setting: then `N#Cc1nn(-c2c(Cl)cc(C(F)(F)F)cc2Cl)c(N)c1S(=O)C(F)(F)F` (stereo not drawn), with “inactive”.
Same read-out and setting: then `C=CCC1=C(C)[C@@H](OC(=O)[C@@H]2[C@@H](C=C(C)C)C2(C)C)CC1=O`, with “inactive”.
The same measure, in the same setting: as for `CCCC1COC(Cn2cncn2)(c2ccc(Cl)cc2Cl)O1` (stereo not drawn), the entry is “inactive”.
With `CO/C=C(/C(=O)OC)c1ccccc1Oc1cc(Oc2ccccc2C#N)ncn1`, the outcome was inactive.
On the same count and under the same terms, as for `CON(C)C(=O)Nc1ccc(Cl)c(Cl)c1`, the entry is “inactive”; as for `CCCCNC(=O)n1c(NC(=O)OC)nc2ccccc21`, “inactive”; as for `CCCCOC(=O)c1ccccc1C(=O)OCCCC`, “inactive”.
Take `COC(=O)c1ccccc1C(=O)OC`: the compound was classed as inactive.
Regarding `CCCCNC(=O)OCC#CI`, the half-maximal activity concentration (AC50) is 26.5 µM (active) and the compound was classed as inactive.
As to `CC(C)(C)c1ccc(CSc2cnn(C(C)(C)C)c(=O)c2Cl)cc1`, the call was inactive.
`C=CCC1=C(C)C(OC(=O)C2C(C=C(C)C)C2(C)C)CC1=O` (stereo not drawn): the AC50 is 90.4 µM (active) and 105 µM (active); the call was inactive.
As to `COC(=O)C=C(C)OP(=O)(OC)OC`, the call was inactive.
Same read-out and setting: as for `CC(C)C1(C)N=C(c2nc3ccccc3cc2C(=O)O)NC1=O` (stereo not drawn), the entry is “inactive”; as for `CCCN(CCC)c1c([N+](=O)[O-])cc(S(N)(=O)=O)cc1[N+](=O)[O-]`, “inactive”.
Still for that read-out and setting: as for `CCc1nn(C)c(C(=O)NCc2ccc(C(C)(C)C)cc2)c1Cl`, the entry is “inactive”; as for `OC(c1ccc(Cl)cc1)(c1cncnc1)c1ccccc1Cl` (stereo not drawn), “inactive”.
